Screening data from PubChem BioAssay.
NPC1 promoter act – NPC1 promoter activation. Huh7 NPC1 promoter luciferase reporter, 24 h. Potency, µM (highest dose often 9.22 µM), actives largely listed as activators. actives 2.4% (n = 320,000); note: nearly all actives have a fitted effect of over 60% in size
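Stably transfected Huh7 (NPC1 promoter→luciferase), 1500 cells/well in Opti-MEM + 10% FBS, 2 h settle, then compound 24 h at 37 °C. Luminescence after 10 min with Amplite reagent.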
SMN2 splice enh – SMN2 splice variant enhancement. HEK293 SMN2-luciferase splicing reporter, luminescence, 30-36 h. Potency, µM (titrated, usually from 46.1 µM), most hits filed as activators. actives 2.8% (n = 210,000). AID 1458; note: nearly all actives have a fitted effect of over 55% in size
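HEK293 cells carry an SMN2 minigene-luciferase reporter in which exon 7 inclusion puts luciferase in frame. Cells were seeded at 2000 cells/well, attached for 10-12 hours, then exposed to compounds for 30-36 hours at 37C before ONE-Glo luminescence.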
ELG1 DNA repair – inhibitors of ELG1-dependent DNA repair in HEK293T cells. HEK293T ELG1-luciferase reporter, luminescence, 16 h; DNA damage induced by 5-fluorouridine. actives 2.3% (n = 330,000). Potency, µM (series often up to 46.1 µM), actives largely listed as inhibitors. AID 504467; note: nearly all actives have a fitted effect of over 55% in size
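HEK293T cells expressing luciferase-tagged ELG1 (2,000/well) received 5-Fluorouridine plus compound or DMSO for 16 hr at 37 °C. Luciferase was read by ONE-Glo luminescence after 30 min at room temperature.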
FLuc counter – firefly luciferase modulation, counter-screen for miR-21 project | P08659 | purified FLuc, Km substrates, luminescence inhibition | Potency, µM (doses to about 57.5 µM), usual class: inhibitors | actives 6.9% (n = 360,000); note: nearly all actives have a fitted effect of over 55% in size
Target sequence (P08659 whole entry, looked up): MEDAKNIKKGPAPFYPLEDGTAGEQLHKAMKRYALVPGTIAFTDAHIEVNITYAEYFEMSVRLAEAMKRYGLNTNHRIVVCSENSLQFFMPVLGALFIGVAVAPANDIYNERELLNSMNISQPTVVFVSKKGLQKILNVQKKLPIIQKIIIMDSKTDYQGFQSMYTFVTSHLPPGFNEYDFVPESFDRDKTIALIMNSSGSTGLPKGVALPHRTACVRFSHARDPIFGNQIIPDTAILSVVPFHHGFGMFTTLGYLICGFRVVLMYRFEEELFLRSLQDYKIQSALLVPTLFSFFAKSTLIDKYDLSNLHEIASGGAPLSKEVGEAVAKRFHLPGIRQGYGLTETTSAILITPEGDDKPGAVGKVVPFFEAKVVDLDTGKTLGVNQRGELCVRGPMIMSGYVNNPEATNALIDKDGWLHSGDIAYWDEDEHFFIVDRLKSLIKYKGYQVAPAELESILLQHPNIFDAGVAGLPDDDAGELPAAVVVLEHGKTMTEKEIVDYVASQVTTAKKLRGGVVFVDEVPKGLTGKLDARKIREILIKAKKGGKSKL
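Purified P. pyralis luciferase (10nM final) with 10uM D-luciferin and 10uM ATP (Km levels) in 50mM Tris acetate pH 7.5, 10mM Mg acetate, 0.01% Tween-20, 0.05% BSA; qHTS 6-point titration, ~60 µM downward; luminescence read.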
ELG1 genotox – inducers of genotoxicity in HEK293T ELG1-luciferase cells | HEK293T ELG1-luciferase reporter, luminescence, 16 h | actives 1.3% (n = 330,000) | Potency, µM (doses to about 46 µM), most hits filed as activators | AID 504466; note: nearly all actives have a fitted effect of over 60% in size
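Step 1: seed 2,000 HEK293T ELG1-luciferase cells per well. Step 2: add compound or DMSO, incubate 16 hr at 37 °C. Step 3: ONE-Glo, 30 min at room temperature, read luminescence.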
Rab9 prom act – Rab9 promoter activation. Potency, µM (titrated, usually from 9.22 µM), actives largely listed as activators. Huh7 Rab9 promoter-luciferase reporter, luminescence, 24 h. AID 485297. actives 2.8% (n = 320,000); note: nearly all actives have a fitted effect of over 60% in size
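Stable Rab9-luc Huh7, 1500 cells/well, 2 h settle; cmpd in DMSO, 24 h, 37 °C/5% CO2; luciferase reagent 10 min RT; luminescence.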
Hits are given with their value. Hits are enriched below; roughly 9.2% of the tested compounds scored in any of these assays. Calls come from the whole dose curve; as a rule, active = well fitted curve in the direction sought with a large enough effect; inconclusive = small, poorly fitted or top-dose-only effect, or another doubt; inactive = no such curve, though single readings can be large; an effect the other way counts as inactive or inconclusive.

`COCC(=O)N1CCC(Oc2ccc(C(=O)NCc3cc(C)no3)cc2)CC1` gave NPC1 promoter act inactive, ELG1 DNA repair inactive, FLuc counter inactive, ELG1 genotox inactive and Rab9 prom act inactive.
`COc1cc(/C=C2/C(=N)N3C(=NC2=O)SN=C3S(=O)(=O)C(C)C)ccc1OC(=O)c1ccco1` gave NPC1 promoter act inactive, ELG1 DNA repair inactive, FLuc counter 13µM, ELG1 genotox inactive and Rab9 prom act inactive.
COCCCNC(=S)NNC(=O)c1cc(-c2ccncc2)nc2ccccc12 was read as NPC1 promoter act inactive, ELG1 DNA repair inactive, FLuc counter 8.5µM, ELG1 genotox inactive and Rab9 prom act inactive.
For CNC(=O)C1CCC(Cn2c(=O)c3sccc3n(CC(=O)Nc3cc(C)cc(C)c3)c2=O)CC1 (stereo not given) the results were FLuc counter inactive.
FC(F)(F)c1ccc(CN2C[C@@H]3C(c4ccc(C(F)(F)F)cc4)C4(c5ccccc5)CC3(C4)[C@H]2c2ccccc2)cc1 (stereo not given in full) was read as SMN2 splice enh inactive.
`CCOC(=O)c1ccc2nc(NC(C)=O)sc2c1` gave NPC1 promoter act inconclusive, SMN2 splice enh 13µM, ELG1 DNA repair inconclusive, FLuc counter inconclusive, ELG1 genotox inconclusive and Rab9 prom act 2.2µM.
Screening O=C(CN1CCN(S(=O)(=O)c2ccc(F)c(F)c2)CC1)Nc1ccccc1C(=O)NC1CC1 returned NPC1 promoter act inactive, ELG1 DNA repair inactive, ELG1 genotox inactive and Rab9 prom act inactive.
`O=C(NCCCO)c1cc2c(cn1)[nH]c1ccccc12` gave NPC1 promoter act inactive, ELG1 DNA repair inconclusive, FLuc counter 16.9µM, ELG1 genotox inactive and Rab9 prom act inconclusive.
Screening Cc1c(C(=O)N2CCc3ccccc32)oc2c1C(=O)CC(C)(C)C2 returned NPC1 promoter act inactive, SMN2 splice enh 12.6µM, ELG1 DNA repair inconclusive, FLuc counter 8.49µM, ELG1 genotox 3.26µM and Rab9 prom act inconclusive.
`CC1(C)OC2C(CO)OC(n3cnc4c(=S)nc[nH]c43)C2O1` (stereo not given) gave NPC1 promoter act inactive, ELG1 DNA repair inconclusive, FLuc counter inactive, ELG1 genotox inactive and Rab9 prom act inactive.
CSc1ncccc1C(=O)N1CCN(S(=O)(=O)c2ccc(F)cc2)CC1 was read as NPC1 promoter act inactive, ELG1 DNA repair inactive, FLuc counter inactive, ELG1 genotox inactive and Rab9 prom act inactive.
Cn1cc(CN2CCC(n3nccc3NC(=O)C3CCCC3)CC2)cn1 was read as NPC1 promoter act inactive, ELG1 DNA repair inactive, FLuc counter inactive, ELG1 genotox inactive and Rab9 prom act inactive.
COC(=O)Nc1nc2ccc(S(=O)c3ccccc3)cc2[nH]1 (stereo not given) was read as SMN2 splice enh inactive.
Screening CSC1=NSC2=NC(=O)/C(=C\c3cccs3)C(=N)N12 returned NPC1 promoter act 3.5µM, SMN2 splice enh 0.5µM, ELG1 DNA repair inconclusive, FLuc counter 9.5µM, ELG1 genotox inconclusive and Rab9 prom act 1.4µM.
Screening C=CCn1cnc2c(c1=O)c1nc3ccccc3nc1n2-c1ccccc1 returned NPC1 promoter act inactive, SMN2 splice enh inactive, ELG1 DNA repair inactive, FLuc counter inactive, ELG1 genotox inactive and Rab9 prom act inactive.
For COc1ccc(NC(=O)c2ccc3c(c2)OCO3)cc1 the results were NPC1 promoter act 1.1µM, ELG1 DNA repair inconclusive, FLuc counter 3.4µM, ELG1 genotox 5.2µM and Rab9 prom act 0.63µM.
`COc1ccc(OC)c(N=c2oc3cc(O)ccc3cc2C(N)=O)c1` gave NPC1 promoter act inactive, SMN2 splice enh inactive, ELG1 DNA repair inconclusive, FLuc counter 21µM, ELG1 genotox inactive and Rab9 prom act inactive.
Cc1cc(NC(=O)CCN2C(=O)/C(=C/c3ccccc3F)SC2=S)no1 was read as NPC1 promoter act inactive, SMN2 splice enh inactive, ELG1 DNA repair inactive, FLuc counter inactive, ELG1 genotox inactive and Rab9 prom act inactive.
`Cc1ccc(Nc2nnc(SC(C)C(=O)NCC3CCCO3)s2)cc1C` (stereo not given) gave NPC1 promoter act inactive, ELG1 DNA repair inconclusive, FLuc counter 15.1µM, ELG1 genotox inactive and Rab9 prom act inactive.
For O=C(Nc1sc2c(c1C(=O)O)CCCCC2)c1ccco1 the results were NPC1 promoter act 2.8µM, SMN2 splice enh 11µM, ELG1 DNA repair inconclusive, FLuc counter 4.3µM, ELG1 genotox inconclusive and Rab9 prom act inconclusive.
For C/C(=N\Nc1ccc(Cl)c(C(=O)O)c1)c1ccc(N2CCOCC2)cc1 the results were NPC1 promoter act inactive, ELG1 DNA repair inconclusive, FLuc counter 24µM, ELG1 genotox inconclusive and Rab9 prom act inconclusive.
Screening COc1ccc(NC(=O)c2sc(SCc3ccccc3)nc2N)cc1 returned NPC1 promoter act inactive, SMN2 splice enh inactive, ELG1 DNA repair inactive, FLuc counter inconclusive, ELG1 genotox inactive and Rab9 prom act inactive.
Screening CCN(CC)S(=O)(=O)c1cccc(-c2nnc(SCCCC(=O)c3ccc(F)cc3)o2)c1 returned NPC1 promoter act inactive, SMN2 splice enh inactive, ELG1 DNA repair 16µM, FLuc counter inactive, ELG1 genotox inactive and Rab9 prom act inactive.
Screening CCCCOC(=O)Nc1ccc(C(=O)OC)cc1 returned NPC1 promoter act inconclusive, SMN2 splice enh inactive, ELG1 DNA repair inconclusive, FLuc counter 12µM, ELG1 genotox inconclusive and Rab9 prom act inconclusive.
Screening COc1cccc(CNC(=O)C2CCCN(S(=O)(=O)c3ccc4c(ccn4C)c3)C2)c1OC (stereo not given) returned FLuc counter inactive.
COc1ccc(C2C(=O)N(C3CCCCC3)CC(=O)N2CCc2ccc(C)cc2)cc1OC (stereo not given) was read as FLuc counter inactive.
CC(=O)c1ccc(NC(=O)c2cc(-c3ccc4c(c3)OCO4)on2)cc1 was read as SMN2 splice enh inactive and FLuc counter inactive.
Screening COc1cccc(/C=C2\SC(=S)N(CCC(=O)Nc3ccc(O)cc3)C2=O)c1 returned NPC1 promoter act inactive, ELG1 DNA repair inconclusive, FLuc counter inconclusive, ELG1 genotox inconclusive and Rab9 prom act inactive.
For CC(C)Oc1ccc(C(=O)NCC(=O)OCC(=O)N(C)Cc2cccs2)cc1 the results were NPC1 promoter act inactive, SMN2 splice enh inactive, ELG1 DNA repair inactive, FLuc counter 15µM, ELG1 genotox inactive and Rab9 prom act inactive.
Screening Brc1ccccc1-c1nc(-c2ccccc2)no1 returned NPC1 promoter act inactive, SMN2 splice enh 4µM, ELG1 DNA repair inconclusive, FLuc counter 0.95µM, ELG1 genotox inconclusive and Rab9 prom act 3.5µM.
For COc1ccc(C(=O)Nc2ccc(-c3n[nH]c(=S)o3)cc2)cc1OC the results were NPC1 promoter act inactive, ELG1 DNA repair inactive, FLuc counter inconclusive, ELG1 genotox inactive and Rab9 prom act inactive.
